# Experimental data published in PubChem BioAssay.
# The source made the active and inactive calls.
# How the values were obtained:
# [1] = anti-His antibody binders, primary screen, artefact control for SMM control protein annotation, biochemical, small-molecule microarray, 635 nm fluorescence (AID 1128); conditions: anti-His Alexa647 antibody binding, higher = more signal;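 note: score merges feature fluorescence with signal-to-noise for each printed compound spot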
# [2] = test system: Human papillomavirus type 1a E7 protein (residues 1-88); experiment: HPV1a E7 small-molecule binders, primary screen, biochemical, small-molecule microarray, residues 1-88, 635 nm (AID 1129); conditions: small-molecule microarray binding, fluorescence 635 nm; higher = more signal
# [3] = target: Focal adhesion kinase 1 (Homo sapiens) (UniProt Q05397); experiment: small-molecule microarray binders of FAK, primary screen, biochemical, 635/667 nm fluorescence, BSA, DTT (AID 1130); conditions: PTK2 binding, 635 nm fluorescence, higher = more signal;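 note: composite of spot emission at 667 nm and signal to noise over triplicate slides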
# Focal adhesion kinase 1 (Homo sapiens), sequence (Q05397 whole entry, looked up): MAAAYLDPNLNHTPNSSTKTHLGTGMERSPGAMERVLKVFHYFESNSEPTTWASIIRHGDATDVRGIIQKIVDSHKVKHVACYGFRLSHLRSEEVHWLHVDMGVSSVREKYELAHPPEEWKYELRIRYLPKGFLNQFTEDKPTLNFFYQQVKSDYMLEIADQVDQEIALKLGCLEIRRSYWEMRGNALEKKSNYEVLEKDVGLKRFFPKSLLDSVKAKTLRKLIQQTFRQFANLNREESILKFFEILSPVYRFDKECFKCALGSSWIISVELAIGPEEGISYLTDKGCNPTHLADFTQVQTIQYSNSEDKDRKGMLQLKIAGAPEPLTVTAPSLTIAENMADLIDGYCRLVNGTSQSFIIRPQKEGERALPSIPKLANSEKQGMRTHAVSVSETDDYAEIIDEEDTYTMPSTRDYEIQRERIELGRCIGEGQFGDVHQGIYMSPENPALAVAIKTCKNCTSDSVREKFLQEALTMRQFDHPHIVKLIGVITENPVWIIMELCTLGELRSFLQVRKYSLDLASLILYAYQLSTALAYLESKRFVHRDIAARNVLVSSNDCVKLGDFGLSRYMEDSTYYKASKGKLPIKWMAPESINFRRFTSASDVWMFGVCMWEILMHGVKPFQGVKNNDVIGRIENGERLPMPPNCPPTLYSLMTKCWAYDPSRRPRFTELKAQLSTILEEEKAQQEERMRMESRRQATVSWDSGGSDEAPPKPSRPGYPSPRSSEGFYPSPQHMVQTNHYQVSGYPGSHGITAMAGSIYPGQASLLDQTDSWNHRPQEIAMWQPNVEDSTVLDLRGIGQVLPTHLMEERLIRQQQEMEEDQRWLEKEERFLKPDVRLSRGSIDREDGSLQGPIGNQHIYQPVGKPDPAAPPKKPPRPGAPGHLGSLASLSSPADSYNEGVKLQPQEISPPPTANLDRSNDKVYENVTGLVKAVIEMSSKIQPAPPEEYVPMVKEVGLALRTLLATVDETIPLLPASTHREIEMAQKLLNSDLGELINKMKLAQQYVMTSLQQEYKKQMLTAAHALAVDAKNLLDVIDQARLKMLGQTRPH
# [4] = test system: Fibrinogen (Alexa647-labelled); experiment: fibrinogen binders on compound microarrays, profiling panel, artefact control for SMM control-protein annotation, biochemical, small-molecule microarray, 635/667 nm fluorescence (AID 1131); conditions: fibrinogen-A647 binding fluorescence, higher = more signal;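 note: z-score merges 667 nm fluorescence with per-spot signal-to-noise over triplicate slides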
# [5] = target: Follistatin (Homo sapiens) (UniProt P19883); experiment: follistatin binders on small-molecule microarrays, primary screen, biochemical, small-molecule microarray, 635/667 nm fluorescence (AID 1132); conditions: FST binding, 635 nm fluorescence, higher = more signal
# Follistatin (Homo sapiens), sequence (P19883 whole entry, looked up): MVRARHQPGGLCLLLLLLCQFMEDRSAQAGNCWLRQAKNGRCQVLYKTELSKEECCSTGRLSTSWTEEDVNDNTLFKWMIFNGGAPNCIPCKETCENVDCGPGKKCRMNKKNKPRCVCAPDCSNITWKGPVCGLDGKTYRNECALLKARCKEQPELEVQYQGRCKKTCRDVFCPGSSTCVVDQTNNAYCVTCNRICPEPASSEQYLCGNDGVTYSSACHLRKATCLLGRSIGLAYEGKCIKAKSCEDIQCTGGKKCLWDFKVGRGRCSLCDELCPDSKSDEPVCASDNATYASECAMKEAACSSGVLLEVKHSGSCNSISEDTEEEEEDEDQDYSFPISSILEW
# [6] = target: Fibroblast growth factor 2 (Homo sapiens) (UniProt P09038); experiment: FGF2 binders on small-molecule microarrays, primary screen, biochemical, small-molecule microarray, 635/667 nm fluorescence (AID 1133); conditions: small-molecule microarray binding, FGF2, fluorescence 635/667; higher = more signal
# Fibroblast growth factor 2 (Homo sapiens), sequence (P09038 whole entry, looked up): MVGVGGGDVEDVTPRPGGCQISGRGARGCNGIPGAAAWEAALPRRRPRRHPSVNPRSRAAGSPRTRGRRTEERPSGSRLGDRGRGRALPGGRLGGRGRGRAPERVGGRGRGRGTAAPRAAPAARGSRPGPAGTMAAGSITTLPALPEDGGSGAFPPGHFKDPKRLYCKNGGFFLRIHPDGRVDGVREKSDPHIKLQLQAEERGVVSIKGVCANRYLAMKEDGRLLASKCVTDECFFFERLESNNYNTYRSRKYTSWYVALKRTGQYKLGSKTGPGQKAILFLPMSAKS
# [7] = mitochondrial membrane potential change in A549 cells, profiling panel, cell-based, JC-1 fluorescence, basal, 24 h, 100 nL (AID 1138); conditions: higher = more signal;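 note: A549 lung adenocarcinoma cells under basal conditions with no added stimulus; test concentration not given here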
# Lefty1 = Lefty1 binders on small-molecule microarrays, primary screen, biochemical, small-molecule microarray, 635/667 nm fluorescence (AID 1139); conditions: small-molecule microarray binding, fluorescence 635/667; higher = more signal
# [8] = test system: wheat germ agglutinin (Triticum aestivum), Alexa647-labelled; experiment: wheat germ agglutinin binders on compound microarrays, profiling panel, artefact control for SMM control-protein annotation, biochemical, small-molecule microarray, 635/667 nm fluorescence (AID 1140); conditions: WGA-A647 binding, 635 nm fluorescence, higher = more signal;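 note: score merges 667 nm feature emission with signal to noise over triplicate slides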
# [9] = target: Luciferin 4-monooxygenase (Photinus pyralis) (UniProt P08659); experiment: firefly luciferase enzyme inhibitors, primary screen, biochemical, luminescence, purified enzyme, 2006 set (AID 1141); conditions: SteadyGlo luminescence, 30 min, higher = more signal, called active from +8 up or from −8 down;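 note: cell-free assay with purified firefly luciferase at 100 ng per well in PBS; test concentration not given here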
# Luciferin 4-monooxygenase (Photinus pyralis), sequence (P08659 whole entry, looked up): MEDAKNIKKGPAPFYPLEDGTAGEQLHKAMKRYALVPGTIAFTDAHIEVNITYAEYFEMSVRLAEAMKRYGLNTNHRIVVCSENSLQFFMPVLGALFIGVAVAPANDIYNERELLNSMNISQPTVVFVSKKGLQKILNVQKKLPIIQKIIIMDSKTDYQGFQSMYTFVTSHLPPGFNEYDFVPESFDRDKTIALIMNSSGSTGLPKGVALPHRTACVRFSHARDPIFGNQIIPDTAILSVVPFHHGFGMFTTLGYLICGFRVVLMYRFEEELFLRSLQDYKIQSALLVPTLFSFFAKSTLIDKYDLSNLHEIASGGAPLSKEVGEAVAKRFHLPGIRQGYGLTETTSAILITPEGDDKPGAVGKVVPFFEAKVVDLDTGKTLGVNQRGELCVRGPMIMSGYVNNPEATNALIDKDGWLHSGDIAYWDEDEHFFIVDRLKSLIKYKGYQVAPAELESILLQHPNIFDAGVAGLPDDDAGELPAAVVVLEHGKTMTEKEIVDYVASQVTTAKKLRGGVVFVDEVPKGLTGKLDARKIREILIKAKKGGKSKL
SMILES,composite z-score [1],composite z-score [2],composite z-score [3],composite z-score [4],composite z-score [5],composite z-score [6],z-score [7],composite z-score (Lefty1),composite z-score [8],z-score [9]
COC(=O)[C@@]1(Cc2ccc(OC)cc2)[C@H]2c3cc(C(=O)N4CCCC4)n(Cc4cc(F)c(F)c(F)c4)c3C[C@H]2CN1C(=O)c1ccccc1,2.21,1.26,0.59,1.02,1.19,-0.149,0.649,-0.551,1.31,1.95 (inactive)
Cc1cc(C)c(-c2cc([C@H](C)ON=C3[C@H]4CCn5c(=O)n(-c6ccccc6)c(=O)n5[C@H]4[C@H](O)[C@@H]4O[C@H]34)on2)c(C)c1,-0.286,0.748,0.422,0.382,0.692,0.627,1.32,0.652,-0.0095,0.154 (inactive)
CCCNC(=O)OC[C@H]1O[C@H](CCON=C2[C@H]3CCn4c(=O)n(-c5ccccc5)c(=O)n4[C@H]3[C@H](O)[C@@H]3O[C@H]23)C=C[C@@H]1Oc1ccc(OC)cc1,-0.429,0.281,0.172,0.297,0.146,0.409,-0.0269,0.502,0.201,0.0766 (inactive)
CC(C)[C@@H](OCc1ccccc1)[C@H](C)C=NO[C@H](C)c1cn([C@H](CO)Cc2ccccc2)nn1,0.424,0.222,-0.238,0.286,0.171,0.446,0.506,0.913,0.106,-1.62 (inactive)
CC(CCN1CCCCc2nc(C)c(C)cc21)=NOC(C)CN1CCCCc2nc(C)c(C)cc21 (stereo not given),2.37,1.2,0.332,0.911,1.29,1.3,0.828,1.6,1.11,-0.483 (inactive)
CO[C@H]1O[C@H](CO)[C@@H](OC(=O)Nc2ccc(C#N)cc2)[C@H](OC(=O)c2cc3ccccc3[nH]2)[C@H]1OC(=O)c1cc2ccccc2[nH]1,2.87,1.18,0.831,0.787,0.491,1.33,0.71,0.421,0.955,-2.01 (inactive)
C=C(/C(=C/C[C@H](OC(=O)c1ccncc1)c1ccc(OCCO)cc1)c1cnc2ccccc2c1)C(C)C,0.426,1.21,0.144,0.853,1.47,1.82,1.26,1.52,0.843,-2.12 (inactive)
C[C@@H]1CC[C@H]2C(=O)O[C@H](COc3ccc(C(C)(C)C)cc3)CN2[C@H]1c1ccc(Br)cc1,2.99,-0.701,-0.0482,0.54,-0.123,0.0203,1.87,0.0924,0.148,-1.36 (inactive)
CC(C)[C@@H](OCc1ccccc1)[C@H](C)C=NOC[C@@H](C)[C@H](OCc1ccccc1)C(C)C,0.0377,0.289,0.121,-0.0745,0.426,0.139,-0.753,0.595,-0.0388,-0.11 (inactive)
CCOC(=O)[C@H](Cc1ccccc1)NC(=O)CCC1CC(OC(=O)NCCc2ccc(F)cc2)CC2(CCCC(COC(=O)NCC(c3ccccc3)c3ccccc3)O2)O1 (stereo not given in full),0.999,0.517,0.111,0.7,0.831,0.563,0.597,0.68,0.554,0.715 (inactive)
C/C=C\[C@@H](NCc1ccccc1Br)[C@@H](O)Cc1ccccc1,-0.13,-0.469,-0.119,-0.641,-0.604,-1.4,-1.4,-0.972,-0.819,0.979 (inactive)
NCCCCCNC(=O)[C@@H]1C[C@@H]2C(=O)N3CCC[C@H]3C(=O)N2[C@@H]1c1cccc(OCCO)c1,1.83,0.689,1.13,0.974,1.34,0.878,-0.269,0.437,0.881,-0.115 (inactive)
COc1ccc([Si](C)(C)[C@H]2[C@H](CC(=O)N3CCC[C@H]3CO)O[C@@]3(C(=O)N(Cc4cccc(N5C(=O)COc6ccccc65)c4)c4ccccc43)[C@@H]2C)cc1,0.514,0.885,0.392,-0.07,0.727,1.68,4.31,0.994,-0.32,-2.36 (inactive)
O=C(NN=C1C[C@@H](O)[C@@H](O)[C@@H]2[C@@H]3C(=O)N(c4cccc(Oc5ccccc5)c4)C(=O)[C@@H]3CC[C@H]12)OCc1ccccc1,1.22,0.116,-0.294,0.906,0.165,0.237,-1.25,0.168,0.557,1.26 (inactive)
COc1ccc(O[C@H]2C=C[C@@H](c3ccccc3)O[C@@H]2COC(=O)CCC(C)=NO[C@H](C)c2cn([C@@H]3COC[C@H]3O)nn2)cc1,1,0.225,0.149,0.517,0.368,0.459,-1.56,0.701,-0.151,0.884 (inactive)
C=CC[C@@H]1C=C[C@H](ON=C[C@@H](OC)[C@H](C)C=CCC(=O)OC)[C@@H](CO)O1,-0.179,0.296,0.191,-0.613,0.234,0.13,-0.019,0.566,-1.06,0.191 (inactive)
CN(C)C(=O)[C@@]1(Cc2ccccc2)N=C(c2ccc(OCCCO)cc2)O[C@H]1c1ccccc1CN=[N+]=[N-],3.27,1.25,0.254,1.02,1.37,1.18,1.97,0.485,1.25,-0.088 (inactive)

SMILES,composite z-score [1],composite z-score [2],composite z-score [3],composite z-score [4],composite z-score [5],composite z-score [6],z-score [7],composite z-score (Lefty1),composite z-score [8],z-score [9]
c1ccc(C2NCCc3c2[nH]c2ccccc32)cc1 (stereo not given),0.191,-0.805,-0.0707,-1.82,0.236,0.737,-0.104,0.588,0.466,0.495 (inactive)
CC(C)(C)OC(=O)CC[C@]1(C(=O)NCc2ccccc2)N=C(c2ccc(OCCCO)cc2)O[C@H]1c1ccccc1,1.99,1.26,1.36,0.983,0.362,0.487,0.949,-0.326,0.732,0.172 (inactive)
CCCNC(=O)[C@@H]1c2ccccc2C(=O)N(c2ccc(C)cn2)[C@H]1c1ccc(CO)cc1,0.63,-0.38,0.14,-0.367,0.316,0.398,-0.307,-0.981,-0.273,0.544 (inactive)
COC(=O)CC=C[C@@H](C)[C@H](OC)c1ccccc1Br,-0.457,0.0434,-0.0378,-0.47,0.209,0.182,0.688,0.0835,-0.602,-0.384 (inactive)
COc1ccc(O[C@H]2C=C[C@@H](c3ccccc3)O[C@@H]2COC(=O)CCC(C)=NOC(C)CN2CCCCc3nc(C)c(C)cc32)cc1 (stereo not given in full),4.16,-0.303,0.214,-0.78,0.0731,-0.442,0.752,-0.214,0.878,0.731 (inactive)
CO[C@@H]1COC(=O)CC=C[C@@H](C)[C@H](OC)COC(=O)[C@H](COCc2ccccc2)NC(=O)CC=C[C@H]1C,-1.36,-2.53,-0.843,-1.21,1.43,0.513,-0.169,1.12,-1.13,0.518 (inactive)
CC(C)(C)N1CC=CC23O[C@@H]4C=CCCOC(=O)C4[C@H]2C(=O)N(CCCCCO)[C@@H]3C1=O (stereo not given in full),0.373,0.233,-0.441,-1.67,-0.435,-0.51,0.678,0.887,0.671,-0.789 (inactive)
COC(=O)C1=CCC(c2cccc(Cl)c2)O1 (stereo not given),0.192,0.24,-0.126,0.346,-0.399,-0.473,-0.816,-0.319,-0.455,1.74 (inactive)
CC(C)CON=C1C[C@@H](O)[C@@H](O)[C@@H]2[C@@H]3C(=O)N(Cc4ccccc4)C(=O)[C@@H]3CC[C@@H]12,0.705,0.633,0.528,-0.598,-0.163,0.239,-0.762,0.516,0.0615,1.12 (inactive)
COc1ccc(O[C@H]2C=C[C@@H](c3ccccc3)O[C@@H]2COC(=O)CCC(C)=NO[C@@H](C)c2cc(-c3c(C)cc(C)cc3C)no2)cc1,-0.566,-0.23,-0.174,-0.223,-1.32,-0.848,0.67,-0.773,-0.204,1.21 (inactive)
CC1CC/C=C\[C@H]2OC34C=CCN(C(C)C)C(=O)[C@H]3N(CCCO)C(=O)[C@@H]4C2C(=O)O1 (stereo not given in full),1.41,-0.883,-0.716,-1.5,-1.07,-1.24,0.439,-0.837,-1.09,-0.623 (inactive)
CC(CCC(=O)OC[C@H]1O[C@H](C#Cc2ccccc2)C=C[C@@H]1Oc1ccc(C)cc1)=NO[C@@H](C)c1cn([C@H](CO)Cc2ccccc2)nn1,1.35,0.0769,0.0915,0.716,0.335,0.61,-0.97,0.393,0.587,0.991 (inactive)
CC[C@@H](c1ccccc1)n1c(=O)n2n(c1=O)[C@H]1[C@H](O)[C@@H]3O[C@@H]3C(=NOCC(C)C)[C@H]1CC2,0.356,0.0566,-0.267,-0.203,0.38,0.0571,-0.492,0.542,-0.0401,0.292 (inactive)
C=CCN1C(=O)[C@]2(O[C@H](CCn3cc(CCO)nn3)[C@@H]([Si](C)(C)c3ccc(OC)cc3)[C@@H]2C)c2cc(N3CCOC3=O)ccc21,0.766,1.2,0.469,0.338,-0.293,-0.0054,0.982,0.0269,0.574,-1.8 (inactive)
[N-]=[N+]=NCc1ccccc1[C@@H]1OC(c2ccc(OCCCO)cc2)=N[C@]1(Cc1ccccc1)C(=O)N1CCOCC1,2.32,1.11,0.373,0.998,1.15,0.593,1.23,0.115,1.26,-0.633 (inactive)
COC(=O)[C@@H]1CCCN1C(=O)[C@@H](C)CO,0.933,1.16,0.21,0.868,0.473,0.723,-1.29,0.29,1.15,0.09 (inactive)
CC(C)=CCCC(C)=CCON=C1[C@H]2CCn3c(=O)n(C)c(=O)n3[C@H]2[C@H](O)[C@@H]2O[C@H]12,0.957,0.968,-0.236,0.674,0.865,0.896,0.637,1.37,0.115,-0.284 (inactive)
